# Records with an inconclusive call do not appear. Values without a mark were called inactive. The source made the active and inactive calls. The call rests on the fitted dose curve; in most records, active means well fitted inhibition curve with a large enough effect; inconclusive means small, poorly fitted or top-dose-only effect; inactive means no such curve, though single readings can be large or run the other way.
# Assay: Confirmation assay for measurement of the activity of small molecule inhibitors on Zika virus induced Caspase-3 activity in human astrocytoma cells
# Settings: SNB-19 ZIKV-induced caspase-3/7, luminescence, 6 h; series mostly up to 46.1 µM; activity change, negative = inhibition: at the top concentration
# Description: National Center for Advancing Translational Sciences [NCATS] Johns Hopkins University School of Medicine Florida State University Assay Overview: Increase in the Caspase-3 activity indicates an activation of apoptosis cell death pathway caused by Zika virus infection in certain types of neuronal cells including human neural progenitor cells (hNPCs), astrocytes, and astrocytoma cell line (SNB-19). This cell-based caspase-3 activity assay measures the increased caspase-3 activity in the astrocytoma cell line (SNB-19) after a 6-hour Zika virus infection with a luminescence readout. A decrease in the luminescence signal in this assay by small molecule treatment indicates an inhibitory effect of that small molecule on the Zika virus induced caspase-3 activity that may correlate with its effect on reduction of Zika virus caused cell death.
# Assay Protocol Summary: The medium for SNB-19 cells is composed of RPMI 1640 (ATCC, Cat.# 30-2001), 10% fetal bovine serum (FBS) (GE healthcare Life Sciences, Cat.# SH30071.03), and 1% Pen/Strep (Gibco, Cat.# 15140-122). A Caspase-Glo 3/7 assay kit (catalog number G8092; Promega, Madison, WI) was used to detect caspase-3 activity induced by Zika virus infection in human cells. The reagent mixture was reconstituted as described in the protocol from the manufacturer. Polystyrene tissue culture treated and PDL coated white plates were obtained from Greiner Bio-One (Monroe, NC). Cells were seeded in 384- or 1536-well assay plates and cultured at 37 C with 5% CO2 for 16 to 20 hours. The typical cell seeding density in the 1536-well plate assay is 250 cells/well in 3ul medium for SNB-19 cells in tissue culture treated plates. Compounds were added to cells and incubated for one hour before addition of ZIKV solution to cells (2 FFU/cell). After incubation at 37 C with 5% CO2 for 6 hours, the reagent mixture of Caspase-Glo 3/7 assay kit was added to each well, followed by incubation at room temperature for 30 minutes. The luminescence intensity of the assay plates was measured using a ViewLux plate reader (PerkinElmer). Data were normalized by using the cell-containing wells without ZIKV as a negative control (0% induction of caspase 3/7 activity) and wells containing ZIKV infected cells (Caspase-3 activity induced) as a positive control (100% induction of caspase 3 activity). The percentage inhibitions of the increased Caspase-3 activity by small molecule inhibitors were then calculated.
SMILES,Potency,"activity change, negative = inhibition"
O=C(Nc1ccc([N+](=O)[O-])cc1Cl)c1cc(Cl)ccc1O,1.95 µM (active),–
O=C(c1ccccc1)c1ccc2n1CCC2C(=O)O (stereo not given),17.3 µM (active),–
Nc1ncnc2c1ncn2[C@@H]1O[C@@H](CO)[C@H](O)[C@H]1O,–,0.711% [at 23.8 µM]
N[C@H](CSC(c1ccccc1)(c1ccccc1)c1ccccc1)C(=O)O,–,14.3%
CC(C(=O)O)c1ccc2c(c1)[nH]c1ccc(Cl)cc12 (stereo not given),–,-15.7%
CC(=C(CCOC(=O)C(C)C)SSC(CCOC(=O)C(C)C)=C(C)N(C=O)Cc1cnc(C)nc1N)N(C=O)Cc1cnc(C)nc1N,–,-17%
Cc1oncc1C(=O)Nc1ccc(C(F)(F)F)cc1,3.08 µM (active),–
Nc1ccc(O)c(C(=O)O)c1,–,-11.2%
O=C(OCc1ccccc1)c1ccc(O)cc1,19.5 µM (active),–
Cc1cccc(/C=C/c2ccccc2)n1,12.3 µM (active),–
CCCCCCCCCCCC(=O)[O][Sn]([CH2]CCC)([CH2]CCC)[O]C(=O)CCCCCCCCCCC,–,4.51%
CC1(C)Cc2c(sc(NC(=S)NC(=O)c3ccccc3)c2C(=O)O)CO1,–,-0.0994%
CC(C(=O)O)c1ccc(C(=O)c2cccs2)cc1 (stereo not given),17.3 µM (active),–
CC[C@]1(O)C[C@H]2CN(CCc3c([nH]c4ccccc34)[C@@](C(=O)OC)(c3cc4c(cc3OC)N(C=O)[C@H]3[C@@](O)(C(=O)OC)[C@H](OC(C)=O)[C@]5(CC)C=CCN6CC[C@]43[C@@H]65)C2)C1,–,26.6%
C[C@@H](N)c1ccc(C(=O)Nc2ccnc3[nH]ccc23)cc1,–,-12%
C=C1C(=O)[C@@]23C(CC[C@@H]1[C@H]2O)[C@@]12CO[C@]3(O)[C@@H](O)[C@@H]1C(C)(C)CC[C@@H]2O (stereo not given in full),–,30.6%
CCC(C(=O)O)c1ccc(N2Cc3ccccc3C2=O)cc1 (stereo not given),6.9 µM (active),–
COc1cc(NC(C)CCCN)c2ncccc2c1 (stereo not given),–,20.7%
CN(C)c1ccc2cc(C(=O)N[C@@H](CCCN=C(N)CCl)C(=O)NCc3ccccc3)ccc2c1,–,-11.2%
CCCCCCCC/C=C/C(=O)O,–,-2.36%

SMILES,Potency,"activity change, negative = inhibition"
COc1ccc(CC2=NN3C([C@@H](CCc4ccccc4)[C@@H](C)O)=NC(C)C3C(=O)N2)cc1OC (stereo not given in full),–,40.2%
CC(C)(C)OC(=O)CN(Cc1ccc(Cl)cc1)Cc1ccc([N+](=O)[O-])s1,–,-11.8% [at 88.3 µM]
CCCS(=O)c1ccc2nc(NC(=O)OC)[nH]c2c1 (stereo not given),21.8 µM (active),–
O=C(O)c1cc([N+](=O)[O-])ccc1NCCCc1ccccc1,19.5 µM (active),–
Nc1ccc(-c2ccc3ccccc3n2)cc1,6.9 µM (active),–
O=C1C(Cl)=C(NCCN2CCOCC2)C(=O)c2ncccc21,5.48 µM (active),–
COc1ccc(-c2coc3cc(O)ccc3c2=O)cc1,15.5 µM (active),–
CCCCC1C(=O)N(c2ccccc2)N(c2ccc(O)cc2)C1=O (stereo not given),–,22.7%
Oc1cc(O)cc(/C=C/c2ccc(O)c(O)c2)c1,6.15 µM (active),–
Cc1c(N)c(=O)n(-c2ccccc2)n1C,–,0.521%
O[C@@H](COc1cccc2ncccc12)CN1CCN(C2c3ccccc3[C@@H]3[C@H](c4ccccc42)C3(F)F)CC1 (stereo not given in full),–,-9.17%
O=C(O)c1ccccc1NCCc1ccccc1,–,-28.5%
c1ccc2[nH]c(-c3cscn3)nc2c1,12.3 µM (active),–
CC(=O)Oc1ccccc1C(=O)Nc1ncc([N+](=O)[O-])s1,2.24 µM (active),–
CN(C)c1cc(NC(=O)CNC(C)(C)C)c(O)c2c1C[C@@H]1C[C@H]3[C@H](N(C)C)C(=O)C(C(N)=O)=C(O)[C@@]3(O)C(=O)C1=C2O,–,-7.85%
Cc1ccc(O)c(-n2nc3ccccc3n2)c1,7.74 µM (active),–
CN(C)c1ccc(N=NS(=O)(=O)O)cc1,–,-21.5% [at 88.3 µM]
CN(C)c1ccc(C(=C2C=CC(=[N+](C)C)C=C2)c2ccccc2)cc1,–,-25.3%
Cc1nc(N)sc1-c1ccnc(Nc2ccc(N3CCOCC3)cc2)n1,–,-13.1%
COc1cc2nc(-c3ccc(N4CCN(C)CC4)cc3)nc(NCCN3CCOCC3)c2cc1OC,–,-20.6%

# — PubChem BioAssay AID1224853 (National Center for Advancing Translational Sciences (NCATS), 2016)
